Most compounds without a hit are left out; they make up all but 1.3% or so of the library.
pAkt inh: HTS Assay for Inhibitors of Akt Phophorylation: Primary Screen | Neuro2A IGF-stimulated pAkt S473 HTRF, 20 min; active compounds read low | activity change, % for hits at 50 µM | actives 0.32% (n = 360,000); in the data active = activity change below about -80%; inconclusive = mostly about -51% to -80%; note: % is set by controls: 0 for no effect and ±100 for the full control effect
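Neuro2A cells (4,500/well, DMEM with 0.5% FBS) were treated with compound at a single 50 µM final concentration, stimulated with 6 nM IGF for 20 min at 37 °C, and lysed. Phospho-Akt Ser473 was read by HTRF as 665/615 ratio ×10^4.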
RXFP1 antag: qHTS Assay for Antagonists of the Relaxin Receptor RXFP1; Relaxin receptor 1 (Homo sapiens), Q9HBX9; actives 0.59% (n = 350,000); AID 1259400, 2018; HEK293-RXFP1, relaxin-stimulated cAMP HTRF, 30 min; active compounds read low; activity change, negative = inhibition, % at 57.5 µM;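 active = activity change of -60% or lower, but not beyond a set lower limit; inconclusive = change between -60% and -40%, or beyond the set limit; inactive = change above -40%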; note: % is set by controls: 0 for no effect and ±100 for the full control effect
Target sequence (Q9HBX9 whole entry, looked up): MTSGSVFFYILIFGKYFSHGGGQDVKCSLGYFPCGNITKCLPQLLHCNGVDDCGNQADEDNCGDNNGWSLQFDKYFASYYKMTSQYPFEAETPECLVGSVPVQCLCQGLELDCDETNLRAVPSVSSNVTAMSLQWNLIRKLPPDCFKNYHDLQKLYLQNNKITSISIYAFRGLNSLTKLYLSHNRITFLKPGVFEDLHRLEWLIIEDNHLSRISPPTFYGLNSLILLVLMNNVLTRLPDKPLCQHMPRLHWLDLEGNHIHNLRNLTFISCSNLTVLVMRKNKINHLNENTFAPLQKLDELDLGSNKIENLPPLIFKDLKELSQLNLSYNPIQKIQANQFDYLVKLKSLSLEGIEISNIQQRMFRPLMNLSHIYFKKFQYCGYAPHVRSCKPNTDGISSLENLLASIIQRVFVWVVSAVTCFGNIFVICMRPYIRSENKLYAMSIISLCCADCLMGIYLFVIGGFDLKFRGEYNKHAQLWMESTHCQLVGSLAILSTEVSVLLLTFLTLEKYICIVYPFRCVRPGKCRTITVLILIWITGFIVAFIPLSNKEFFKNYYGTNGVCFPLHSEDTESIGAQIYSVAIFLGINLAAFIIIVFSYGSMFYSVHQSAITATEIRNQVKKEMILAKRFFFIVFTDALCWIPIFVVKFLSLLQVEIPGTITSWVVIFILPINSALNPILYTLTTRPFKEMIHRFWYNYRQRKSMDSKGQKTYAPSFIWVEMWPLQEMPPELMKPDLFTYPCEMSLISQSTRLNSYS
gsp antag: qHTS for Antagonists of gsp, the Etiologic Mutation Responsible for Fibrous Dysplasia/McCune-Albright Syndrome: qHTS. gsp-mutant cells, cAMP HTRF, 30 min. AID 624288, 2012. Potency, µM (highest dose often 76.9 µM), inactives show at the top dose activity change, negative = inhibition, most hits filed as inhibitors. actives 0.4% (n = 340,000); calls by dose curve; cell line not stated here;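 note: intracellular cAMP measured with PDE inhibitor Ro 20-1724 present during compound exposure; potency is the fitted concentration of half-maximal effect; % is set by controls: 0 for no effect and ±100 for the full control effect; nearly all actives have a fitted effect of over 65% in size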
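Cells in G418 medium, seeded 16-24 h, 37C; buffer exchange to DPBS + 1 mM CaCl2, 0.5 mM MgCl2, 0.05% BSA; cpds in DMSO + […] (300 uM stock), 30 min 37C; HTRF cAMP detection.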
TSHR antag: Antagonists of the Thyroid Stimulating Hormone Receptor: HTS campaign. Thyrotropin receptor (Homo sapiens), P16473. activity change, negative = inhibition, % at 11.5 µM. actives 0.2% (n = 330,000). TSHR-expressing cells, TSH-stimulated cAMP HTRF, 2 h; active compounds read low;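 active = activity change below a set negative limit, meaning inhibition stronger than a set level, cut at about -70% in these data; inconclusive = activity change between two set negative limits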; note: % is set by controls: 0 for no effect and ±100 for the full control effect
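TSHR-expressing cells were treated with compounds, then stimulated with TSH at EC80 (4nM final) for 2 hours at 37 deg C. Cellular cAMP was measured by HTRF competition between lysate cAMP and cAMP-d2 for a cryptate-labelled anti-cAMP antibody.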
gsp ag: qHTS for Agonist of gsp, the Etiologic Mutation Responsible for Fibrous Dysplasia/McCune-Albright Syndrome: qHTS; gsp mutant cells, cAMP HTRF, 30 min; Potency, µM (series often up to 76.9 µM), without a hit: top-dose activation (cAMP increase), most hits filed as activators; actives 0.13% (n = 340,000); active = well fitted activation curve with a large enough effect; inconclusive = small, poorly fitted or top-dose-only effect, or another doubt; inactive = no such curve, though single readings can be large or run the other way; cell line not stated here;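 note: phosphodiesterase inhibitor Ro 20-1724 added with compounds to block cAMP breakdown; potency is the fitted concentration of half-maximal effect; nearly all actives have a fitted effect of over 60% in size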
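Cells stably selected in G418 were plated at 2000/well, grown 16-24 hr, then given compounds in DMSO with the PDE inhibitor […] (300 uM solution added) for 30 min at 37C; cAMP was read by HTRF.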
RXFP1 agonist: qHTS Assay for Agonists of the Relaxin Receptor RXFP1; HEK293T-RXFP1 cAMP TR-FRET, 30 min; response scale: percent of porcine relaxin response, buffer zero; Potency, µM (doses to about 57.5 µM), for the others: at the highest dose activation, hits mostly activators; actives 0.3% (n = 370,000); active = well fitted activation curve with a large enough effect; inconclusive = small, poorly fitted or top-dose-only effect; note: potency is the fitted concentration of half-maximal effect; % is set by controls: 0 for no effect and ±100 for the full control effect; nearly all actives have a fitted effect of over 60% in size
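Agonist response is measured as cAMP accumulation in an RXFP1-transfected HEK293T line under PDE4 inhibition. Values are scaled between buffer-only and 29 nM porcine relaxin, and EC50s come from standard Hill equation fits.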
An asterisk follows results filed as active; [ ] = another dose, or the depositor's remark.

Results for O=C(CCn1c(=O)c2cccn2c2ccc(F)cc21)NCCc1ccc(Cl)cc1 ?
RXFP1 antag: -26.7; RXFP1 agonist: -2.1%

How did CCN(CC)S(=O)(=O)c1ccc(-c2nnc(SCC(=O)N3c4ccccc4CC3C)n2CC)cc1 (stereo unspecified) do in these assays?
pAkt inh: inactive; RXFP1 antag: -0.1; gsp antag: 28.2µM*; TSHR antag: 0.9; gsp ag: -0.4%; RXFP1 agonist: -0.3%

What do the screens show for `O=C(COC(=O)c1ccccc1O)NCc1ccc2c(c1)OCO2`?
pAkt inh: inactive; RXFP1 antag: 3.4; gsp antag: 0.9%; TSHR antag: 12.9; gsp ag: -39.8%

Results for COCCNC(=O)/C(C#N)=C/c1cccc(NC(=O)c2ccccc2Cl)c1 ?
pAkt inh: inactive; RXFP1 antag: inconclusive; gsp antag: 0.4%; TSHR antag: 1.3; gsp ag: 7.3%; RXFP1 agonist: -0.5%

What do the screens show for `CC(C)C(NC(=O)Cc1ccccc1)C(=O)N1CCN(c2cccc(Cl)c2)CC1` (stereo unspecified)?
pAkt inh: inactive; RXFP1 antag: 4.8; gsp antag: 28.2µM*; TSHR antag: -45.0; gsp ag: 10.4%; RXFP1 agonist: 0.6%

How did CN(C)CCSc1nnc2sc3ccccc3n12 do in these assays?
pAkt inh: -106.0%*; RXFP1 antag: 4.4; gsp antag: 5.4%; TSHR antag: -2.4; gsp ag: inconclusive; RXFP1 agonist: 5.4%

What do the screens show for `COc1cccc(CNc2ccc3[nH]c(=O)[nH]c3c2)c1OCc1ccccc1Cl`?
pAkt inh: inactive; RXFP1 antag: -74.8*; gsp antag: -21.9%; TSHR antag: 26.3; gsp ag: -2.9%; RXFP1 agonist: -1.2%

What do the screens show for `CCCCCCCCCCCCCCCC[n+]1cccc2ccccc21`?
pAkt inh: inactive; RXFP1 antag: inconclusive; gsp antag: 11.4%; TSHR antag: -4.0; gsp ag: -0.9%; RXFP1 agonist: 0.6%

Results for O=C(Nc1ccc(S(=O)(=O)N2CCOCC2)cc1)c1cc(-c2cc(Cl)ccc2O)n[nH]1 ?
pAkt inh: inactive; RXFP1 antag: -60.3*; gsp antag: inconclusive; TSHR antag: -4.5; gsp ag: -35.4%; RXFP1 agonist: 1.1%

How did CCOc1ccc(/C(O)=C2/C(=O)C(=O)N(CCOCCO)C2c2cccnc2)cc1 (stereo unspecified) do in these assays?
pAkt inh: inactive; RXFP1 antag: 41.8; gsp antag: 18.3%; TSHR antag: 1.9; gsp ag: 12.6µM*; RXFP1 agonist: inconclusive

How did CC(C)NC(=O)/C(C#N)=C/c1cccc(NC(=O)c2ccccc2Cl)c1 do in these assays?
pAkt inh: inactive; RXFP1 antag: -62.8*; gsp antag: 7.5%; TSHR antag: 2.7; gsp ag: -6.4%[15.4 µM]; RXFP1 agonist: 2.9%

How did CCS(=O)(=O)c1nc(S(=O)(=O)c2ccc(C)cc2)c(N2CCN(C)CC2)s1 do in these assays?
RXFP1 antag: 6.3; gsp antag: -3.3%; TSHR antag: 18.0; gsp ag: inconclusive; RXFP1 agonist: 25.1µM*

What do the screens show for `CC(=O)C[C@@H](O)CC(=O)[C@H]1OC(=O)CCCCCCCCc2ccccc21`?
pAkt inh: inactive; gsp antag: 4.0%; TSHR antag: -16.3; gsp ag: inconclusive

What do the screens show for `COCCn1c(=S)[nH]c2cc(C(=O)N3CCN(c4cccc(Cl)c4)CC3)ccc2c1=O`?
pAkt inh: inactive; RXFP1 antag: inconclusive; gsp antag: inconclusive; TSHR antag: -6.8; gsp ag: inconclusive; RXFP1 agonist: -2.2%

Screening data from PubChem.
